Results published in PubChem BioAssay (EPA / NIEHS).
Activity calls are given as the source filed them. The calls were made as follows: active = hit-call score of the fitted dose curve at least 0.9, where 1 is the maximum; inactive = score below 0.9.

Test: ATG_Sox_CIS: Attagene CIS-FACTORIAL HepG2 Assay for human SRY-box transcription factor (SOX) (AID 2282960)
Settings: HepG2 Attagene cis-factorial SOX reporter, mRNA; actives raise or lower the signal
Method: ATG_CIS is a cell-based, multiplexed-readout assay that uses HepG2, a human liver cell line, with measurements taken at 24 hours after chemical dosing in a 24-well plate.ATG_Sox_CIS is one of 52 assay component(s) measured or calculated from the ATG_CIS assay. It is designed to make measurements of mRNA induction, a form of inducible reporter, as detected with fluorescence intensity signals by Reverse transcription polymerase chain reaction (RT-PCR) and Capillary electrophoresis technology.Data from the assay component ATG_Sox_CIS was analyzed into 1 assay endpoint. This assay endpoint, ATG_Sox_CIS, was analyzed with bidirectional fitting relative to DMSO as the negative control and baseline of activity. Using a type of inducible reporter, measures of mRNA for gain or loss-of-signal activity can be used to understand the reporter gene at the transcription factor-level as they relate to the gene SOX1. Furthermore, this assay endpoint can be referred to as a primary readout, because this assay has produced multiple assay endpoints where this one serves a reporter gene function. To generalize the intended target to other relatable targets, this assay endpoint is annotated to the dna binding intended target family, where the subfamily is HMG box protein.
Human liver HepG2 cells are transiently transfected with multiple reporter transcription units (MRTUs) in 6-well plates using FuGene 6 reagent (Roche; 3 ml FuGene/1 mg DNA). The MRTU constructs are regulated by a cis-regulating element (promoter). […] A major difference between the CIS and TRANS system is that in CIS activities of endogenous TFs are measured, whereas the TRANS assay evaluates changes in activities of exogenous, chimeric NR-Gal4 proteins. […] At the end of 24 hour incubation, total RNA was isolated using TriZol reagent (Invitrogen). The isolated RNA is then reverse-transcribed using oligo(dT) primer and Mo-MLV reverse transcriptase (Invitrogen) with DNAse I (Ambion) treatment for 30 min. The one-tenth of the produced cDNA was amplified by PCR using Taq DNA polymerase (Invitrogen) and two reporter sequence-specific primers. The PCR products were fluorescently labeled by primer extension with 6-arboxyfluorescein (6-FAM) 5'-labeled reporter sequence-specific primer (2 min at 95 C, 20 s at 68 C and 10 min at 72 C) and these products were digested with 5U of HpaI (New England Biolabs) for 2h at 37 C. The fragments were purified using Qiaquick PCR columns (Qiagen), analyzed on an ABI 3130xL genetic analyzer (Applied Biosystems) with peak positions identified by using a set of X-rhodamine (ROX)-labeled MapMarker1000 molecular weight standards (BioVentures). The raw capillary electrophoresis data was processed using Attagraph software (Attagene).

| Structure (SMILES) | outcome | AC50 |
| --- | --- | --- |
| COC(=O)c1ccc(C(=O)OC)c(C(=O)OC)c1 | inactive |  |
| CC1C(C)(C)C2=C(C(=O)CCC2)C1(C)C (stereo not given) | inactive |  |
| COC(C=C(C)CCC=C(C)C)OC | inactive |  |
| Oc1ccc(/C=C/c2cc(O)cc(O)c2)cc1 | inactive |  |
| COC(=O)CC(C)CCC=C(C)C (stereo not given) | inactive |  |
| CCCCCCCCCC[N+](C)(CCCCCCCCCC)CCC[Si](OC)(OC)OC | inactive |  |
| CCN1CCCC1=O | inactive |  |
| O=C(O)c1cc(O)c2ccccc2c1O | inactive |  |
| C=CC(=O)OCCCCCCCC(C)C | inactive |  |
| C[N+](C)(C)CCCNS(=O)(=O)C(F)(F)C(F)(F)C(F)(F)C(F)(F)C(F)(F)C(F)(F)C(F)(F)C(F)(F)F | inactive |  |
| CCN1CN(CC)CN(CC)C1 |  | 138 µM (active) |
| CC(C)OC(=O)c1ccccc1 | inactive |  |
| O=S(=O)(O)c1ccc(N=Nc2c(O)ccc3ccccc23)cc1 | inactive |  |
| CC(=O)OC1CCCCC1 | inactive |  |
| C=C1C[C@H]2[C@@H]3C=C(C)C4=CC(=O)CC[C@]4(C)[C@H]3CC[C@]2(C)[C@@]1(OC(C)=O)C(C)=O | inactive |  |
| c1ccc2cnccc2c1 | inactive |  |
| Nc1ccc(O)c([N+](=O)[O-])c1 | inactive |  |
| CC(C)(CO)COC(=O)C(C)(C)CO | inactive |  |
| CC1CCC(=O)C1=O (stereo not given) | inactive |  |
| CCCCCCOc1ccc(N)cc1 | inactive |  |

| Structure (SMILES) | outcome | AC50 |
| --- | --- | --- |
| Cc1cccc(C(C)(C)C)c1O | inactive |  |
| CC(C)(c1ccccc1)c1ccc(Nc2ccc(C(C)(C)c3ccccc3)cc2)cc1 | inactive |  |
| CCCCCC(=O)OCC | inactive |  |
| CC(C)[N+](C)(CCOC(=O)C1c2ccccc2Oc2ccccc21)C(C)C | inactive |  |
| Clc1cc(Cl)c(Cl)c(Cl)c1Cl | inactive |  |
| CCC(=O)C1CC(C(C)C)CC=C1C (stereo not given) | inactive |  |
| COc1cc(C)ccc1O | inactive |  |
| CCc1cccc(C)c1N(C(=O)CS(=O)(=O)O)C(C)COC (stereo not given) | inactive |  |
| O=C1CCCCCCCCCCC1 | inactive |  |
| CCc1cccc(CC)c1 | inactive |  |
| C=CC(=O)OCC(C)OCC(C)OCC(C)OC(=O)C=C (stereo not given) | inactive |  |
| CCCCC(C=O)CC (stereo not given) | inactive |  |
| CC=C(C)C(C)=O | inactive |  |
| CC(C=O)c1ccccc1 (stereo not given) | inactive |  |
| CC(C)CCCCCOC(=O)CS | inactive |  |
| C1CNCCN1 | inactive |  |
| Cc1cc(=O)[nH]c(=O)[nH]1 | inactive |  |
| CCCCCCC=O | inactive |  |
| O=C(O)CCC(=O)O | inactive |  |
| CCCCCCCCCCCC(=O)OCC | inactive |  |
